# Compound activity as filed in PubChem.
# Rango-impB inh – qHTS Assay for Inhibitors of Rango (Ran-regulated importin-beta cargo) - Importin beta complex formation. Importin subunit beta-1 (Homo sapiens), Q14974. Rango CFP/YFP FRET sensor + importin beta, 45 min. Potency, µM (series often up to 92.2 µM). AID 540263, 2011. 340,000 compounds, 0.031% hits; further: nearly all actives have a fitted effect of over 15% in size
# Target sequence (Q14974 whole entry, looked up): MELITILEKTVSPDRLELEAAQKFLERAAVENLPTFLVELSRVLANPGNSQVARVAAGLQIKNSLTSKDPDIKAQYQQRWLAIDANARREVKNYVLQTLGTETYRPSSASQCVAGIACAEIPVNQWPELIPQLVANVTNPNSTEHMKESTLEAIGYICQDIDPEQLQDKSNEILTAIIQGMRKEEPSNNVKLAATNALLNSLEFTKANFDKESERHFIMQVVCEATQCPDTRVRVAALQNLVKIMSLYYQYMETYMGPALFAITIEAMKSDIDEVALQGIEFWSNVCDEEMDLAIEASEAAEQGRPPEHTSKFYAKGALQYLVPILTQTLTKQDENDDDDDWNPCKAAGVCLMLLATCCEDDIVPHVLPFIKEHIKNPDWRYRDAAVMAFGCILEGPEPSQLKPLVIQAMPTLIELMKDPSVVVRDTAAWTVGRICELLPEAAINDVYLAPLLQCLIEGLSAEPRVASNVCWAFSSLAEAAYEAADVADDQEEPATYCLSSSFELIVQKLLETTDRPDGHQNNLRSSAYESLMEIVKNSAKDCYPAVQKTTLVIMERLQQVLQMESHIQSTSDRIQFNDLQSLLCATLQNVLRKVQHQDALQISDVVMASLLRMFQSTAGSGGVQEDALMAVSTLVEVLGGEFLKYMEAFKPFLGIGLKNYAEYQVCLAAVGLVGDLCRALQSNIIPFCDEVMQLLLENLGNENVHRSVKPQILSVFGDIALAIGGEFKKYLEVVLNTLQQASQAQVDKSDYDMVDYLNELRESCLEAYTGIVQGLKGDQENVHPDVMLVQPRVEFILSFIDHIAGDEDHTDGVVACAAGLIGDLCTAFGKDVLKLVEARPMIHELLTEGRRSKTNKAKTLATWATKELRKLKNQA
#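 FRET biosensor (snurportin 1 IBB flanked by EYFP and cerulean), 50 nM, with compound 5 min, then 0.125 microM importin beta in PBS, 1 mM DTT, 0.02% Tween-20, 0.1% BSA. CFP/YFP ratio read after 45 min at room temperature; pre-read flags interference.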
# MmCpn inh – Inhibitors of TCP-1 ring complex (TRiC) of Methanococcus maripaludis (MmCpn): qHTS; Potency, µM (doses to about 76.9 µM), hits mostly inhibitors; purified Mm-Cpn ATPase, ADP Transcreener TR-FRET; 330,000 compounds, 0.031% hits; Chaperonin Mm-Cpn (Methanococcus maripaludis); active means well fitted inhibition curve with a large enough effect; inconclusive means small, poorly fitted or top-dose-only effect; further: nearly all actives have a fitted effect of over 80% in size
#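 TR-FRET (320 nm excitation; 590 and 665 nm emission) reports ADP made from 10 uM ATP by 25 nM enzyme; compounds were preincubated 10 min, reaction run 30 min, both at 37°C.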
# CCT modulator – High-Throughput Screening for Modulators of Cytosolic Chaperonin Activity; purified chaperonin ATPase assay, HTRF ADP detection, 30 min; activity change, % (concentration not given with the values), hits read low; 360,000 compounds, 0.3% hits; in the data active means activity change below about -30%
#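 We incubate TRiC, 40 or 20 nM final, with library compounds at 76 uM and 10 uM ATP for 30 min at 37 °C. ADP formed is detected with Transcreener HTRF reagents after 30 min at room temperature.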
# KCNH2 3.1 inh – qHTS for Inhibitors of KCHN2 3.1: Mutant qHTS; 340,000 compounds, 0.95% hits; Potassium voltage-gated channel subfamily H member 2, brain isoform KCNH2 3.1 (human); activity change, % (tested at about 1.8 µM); AID 720553, 2013; U2OS KCNH2 3.1, thallium flux FluxOr; stronger effect = lower value;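 active means maximum activity change below -70%; inconclusive means maximum activity change from -70% to -50%; inactive means maximum activity change above -50%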;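 further: thallium influx rate constant from kinetic fluorescence after stimulation buffer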
#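 Steps: virus added to U2OS suspension (4 h, RT, dark); medium with 10% FBS added, cells plated, 37 C overnight; FluxOr/Red40 loading buffer 45 min RT; stimulation buffer, 2 min kinetic read; rate constant normalized.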
# hERG WT inh – qHTS for Inhibitors of KCHN2 3.1: Wildtype qHTS. Voltage-gated inwardly rectifying potassium channel KCNH2 (Homo sapiens), Q12809. U2OS, BacMam KCNH2, thallium flux FluxOr; stronger effect = lower value. activity change, % at 1.84 µM. 340,000 compounds, 0.37% hits. AID 720551, 2013;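 active means maximum activity change below -70%; inconclusive means maximum activity change between -70% and -50%; inactive means maximum activity change above -50%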
#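 U2OS cells transduced with wild-type KCNH2 virus are loaded with FluxOr dye for 45 min, and thallium flux is measured in kinetic reads before and after stimulation buffer. Rate constants are normalized to DMSO controls.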
# Rango release inh – qHTS Assay for Inhibitors of RanGTP induced Rango (Ran-regulated importin-beta cargo) - Importin beta complex dissociation. Biochemical FRET Rango-importin beta, RanGTP-induced dissociation. AID 540253, 2011. Snurportin-1 (Homo sapiens) + GTP-binding nuclear protein Ran (Homo sapiens) + Importin …. Potency, µM (titrated, usually from 46.1 µM). 340,000 compounds, 0.071% hits; further: nearly all actives have a fitted effect of over 45% in size
#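 Two FRET readings bracket the reaction: one 5 min after compound meets Rango–importin beta, another 45 min after RanGTP-RCC1 (0.6 uM Ran, 0.2 uM RCC1, 2 mM GTP) is added. Only the second defines inhibition.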
# Hits are given with their value; - = inactive; ? = inconclusive; . = no result shown; [ ] = remark or other dose. Only some compounds are listed: those with a hit (about 1.4% of all), similar ones and a draw of the others. Unless noted, the call rests on the fitted dose curve.
SMILES,Rango-impB inh,MmCpn inh,CCT modulator,KCNH2 3.1 inh,hERG WT inh,Rango release inh
O=S1(=O)N=C(Nc2ccc(N3CCOCC3)cc2)c2ccccc21,-,-,-,-,-,-
C=CCSC1=NNC(c2ccc(C(C)(C)C)cc2)=NN1,-,-,-,-,-,-
CCOC(=O)CC(=O)CSc1nc2c(cc1C#N)CCCCCC2,?,-,-,-,-115.8,?
CN(C(=O)CSc1nc2ccccc2[nH]1)C1CCS(=O)(=O)C1 (centres undefined),-,-,-,-,-,-
CCOc1cccc2sc(N(CCCN(C)C)C(=O)c3ccc(S(=O)(=O)N4CCc5ccccc5C4)cc3)nc12,-,-,-,-,-,-
Cc1cc(-c2cc(C(=O)NCc3ccccc3)on2)nc(S(C)(=O)=O)n1,-,-,-,-,-,-
COc1ccc2c(c1)[C@H]1[C@H](CO2)[C@H](c2ccccc2)[C@]2(C)C(=O)Nc3ccc(Br)cc3C(=O)N12,?,-,-,-86,-,-
Cc1ccc(C(=O)NCc2ccc(N3CCN(C(=O)OC(C)(C)C)CC3)cc2)cc1,-,-,-,-117,-,-
COc1ccc(NC(=O)CN2CCN(c3c(C)cc(C)cc3C)CC2)cc1,-,-,-,-,-,-
CCOC(=O)N1CCN(C(=O)COC(=O)CN(C)S(=O)(=O)c2ccc(NC(C)=O)cc2)CC1,-,-,-,-,-,-
CC(=O)c1cccc(N(C(=O)c2ccco2)C(C(=O)NC2CCCC2)c2ccncc2)c1 (centres undefined),-,-,-,-,-115,-
CS(=O)(=O)c1ccc(Cl)c(NC(=O)CSc2nc3ccccc3c(=O)n2Cc2ccco2)c1,-,-,-,-98,-,?
CCN(CC)S(=O)(=O)c1cc(NC(=O)c2cc([N+](=O)[O-])ccc2N2CCOCC2)ccc1C,-,-,-,.,-,-
Cc1noc(C)c1NC(=O)Nc1cccc2c1O[C@H](CN(C)C(=O)NC1CCCCC1)[C@@H](C)CN([C@H](C)CO)C2=O,-,-,-,-,-,-
O=C(CCl)Nc1ccccc1C(=O)Nc1ccc2c(c1)OCO2,-,-,-,-,-,-
Cc1cc2n(n1)C(c1cn(-c3ccccc3)nc1C)Nc1ccccc1-2 (centres undefined),-,-,-,-136,-125,-
O=C(COc1ccccc1[N+](=O)[O-])Nc1ccc(NC(=O)c2cc3ccccc3o2)cc1,-,-,-,-119,-,-
COc1ccc(C(=O)CCC(=O)NC2=NCCS2)cc1,-,-,-81,-,-,-
CN(C)Cc1ccccc1CNC(=O)c1ccc(Cl)c(S(=O)(=O)NC2CC2)c1,.,.,-,-,-,.
CC1(C)CC(=O)C2=C(C1)N1C(=C(C#N)C2c2ccc(Cl)cc2)N=C(N)c2ccccc21 (centres undefined),?,-,-36,-,-,-
Cc1csc(NC(=O)Cn2nc(C)c([N+](=O)[O-])c2C)n1,-,-,-,-,-,-
CCc1ccc(NC(=O)C(=O)NCCN2CCN(Cc3ccc([N+](=O)[O-])cc3)CC2)cc1,-,-,-,-106,-91,-
Cc1ccc2nc(NC(=O)Cn3nc(C)c([N+](=O)[O-])c3C)sc2c1,-,-,-,-94.2,-,-
C[C@H](CO)N1C[C@H](C)[C@@H](CN(C)Cc2ccc(Oc3ccccc3)cc2)Oc2ccc(NC(=O)Cn3cnnn3)cc2C1=O,-,-,-,-,-273,-
CC(C)(C)c1ccccc1NC(=O)CN1C(=O)NC2(CCCCCC2)C1=O,-,-,-,-,-170,-
Cc1ccc(OCC(O)CN2CCc3ccccc3C2)c(C)c1 (centres undefined),-,-,-,-,-,-
CC(C)(C)c1ccc(OCC(O)CN2CCc3ccccc3C2)cc1 (centres undefined),-,.,-57.5,-,-,-
Cc1ccc(S(=O)(=O)N(C)C)cc1NC(=O)CCNC(=O)c1ccco1,-,-,-,-,-,-
